Key:
Assay in all cases: yeast three-hybrid, YBZ-1, SC-Leu-His + 0.5 mM 3-AT, 4 days
Details in all cases: tags: N-Gal4 AD-HA kept; label: inside an RPR1-promoter hybrid RNA with tandem MS2 sites; ssRNA
[1] = biological target: PUM1 PUF domain R4-TAQ (Homo sapiens, UniProt Q14671 828-1176, N971T;H972A)
How it was run: (§1)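 Pumilio-1 PUF domain libraries, randomized at the three base-contacting residues of each repeat, were co-expressed with matching RNA elements from a centromeric plasmid in strain YBZ-1, which carries a LexA–MS2 coat fusion and a HIS3 reporter. Transformants grew for four days on SC-Leu (input) or on SC-Leu-His + 0.5 mM 3-AT (selection), and the repeat regions were PCR-amplified and Illumina-sequenced. The interaction score is the log change in variant frequency from input to selection. That logarithm is base 2, with a pseudocount of 1 where a variant was absent.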

[2] = biological target: PUM1 PUF domain R8-NWH (Homo sapiens, UniProt Q14671 828-1176, Y1123W;Q1126H)
How it was run: as §1

[3] = biological target: PUM1 PUF domain R8-RCR (Homo sapiens, UniProt Q14671 828-1176, N1122R;Y1123C;Q1126R)
How it was run: as §1

[4] = biological target: PUM1 PUF domain R3-GPV (Homo sapiens, UniProt Q14671 828-1176, C935G;R936P;Q939V)
How it was run: as §1

[5] = biological target: PUM1 PUF domain R8-RYR (Homo sapiens, UniProt Q14671 828-1176, N1122R;Q1126R)
How it was run: as §1

[6] = biological target: PUM1 PUF domain R1-RMS (Homo sapiens, UniProt Q14671 828-1176, S863R;R864M;Q867S)
How it was run: as §1

[7] = biological target: PUM1 PUF domain R1-LKR (Homo sapiens, UniProt Q14671 828-1176, S863L;R864K;Q867R)
How it was run: as §1

[8] = biological target: PUM1 PUF domain R3-WYA (Homo sapiens, UniProt Q14671 828-1176, C935W;R936Y;Q939A)
How it was run: as §1

[9] = biological target: PUM1 PUF domain R7-KHQ (Homo sapiens, UniProt Q14671 828-1176, S1079K;N1080H;E1083Q)
How it was run: as §1

[10] = biological target: T1, PUM1 PUF domain R6-FWS (Homo sapiens, UniProt Q14671 828-1176, N1043F;Y1044W;Q1047S)
T1 sequence: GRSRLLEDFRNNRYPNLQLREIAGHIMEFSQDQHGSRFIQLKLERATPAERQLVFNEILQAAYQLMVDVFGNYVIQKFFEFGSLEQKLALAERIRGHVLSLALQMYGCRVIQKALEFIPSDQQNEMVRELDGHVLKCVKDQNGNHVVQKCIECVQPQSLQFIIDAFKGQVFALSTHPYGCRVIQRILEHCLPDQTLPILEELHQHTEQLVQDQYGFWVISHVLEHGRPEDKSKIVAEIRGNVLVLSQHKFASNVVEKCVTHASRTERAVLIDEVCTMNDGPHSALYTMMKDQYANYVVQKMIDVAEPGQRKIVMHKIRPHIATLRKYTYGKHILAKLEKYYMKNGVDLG
How it was run: as §1

GGCUAGAACUAGUGGAUCCCCCGGCGCCCGGCGGCUCGAGCCCGGGUAAGUGUAUAUAGUCUGCAUGCCGCCGGGCGCCAUGCCUGCAGGUCGACUCUAGAAAACAUG
binding signal [1]: 3.78 log2 enrichment (interaction score)

GGCUAGAACUAGUGGAUCCCCCGGCGCCCGGCGGCUCGAGCCCGGGUAAGUGUAAAUAGUCUGCAUGCCGCCGGGCGCCAUGCCUGCAGGUCGACUCUAGAAAACAUG
binding signal [2]: 2.75 log2 enrichment (interaction score)
binding signal [1]: 0.74 log2 enrichment (interaction score)
binding signal [3]: 1.34 log2 enrichment (interaction score)
binding signal [4]: 2.08 log2 enrichment (interaction score)
binding signal [5]: 6.26 log2 enrichment (interaction score)

GGCUAGAACUAGUGGAUCCCCCGGCGCCCGGCGGCUCGAGCCCGGGUAAGCGUAAAUAGUCUGCAUGCCGCCGGGCGCCAUGCCUGCAGGUCGACUCUAGAAAACAUG
binding signal [3]: 3.19 log2 enrichment (interaction score)
binding signal [5]: 7.21 log2 enrichment (interaction score)

GGCUAGAACUAGUGGAUCCCCCGGCGCCCGGCGGCUCGAGCCCGGGUAAGUGUAAAUCGUCUGCAUGCCGCCGGGCGCCAUGCCUGCAGGUCGACUCUAGAAAACAUG
binding signal [6]: 3.18 log2 enrichment (interaction score)
binding signal [7]: 3.44 log2 enrichment (interaction score)

GGCUAGAACUAGUGGAUCCCCCGGCGCCCGGCGGCUCGAGCCCGGGUAAGUGUAAUUAGUCUGCAUGCCGCCGGGCGCCAUGCCUGCAGGUCGACUCUAGAAAACAUG
binding signal [8]: 3.22 log2 enrichment (interaction score)
binding signal [4]: 2.28 log2 enrichment (interaction score)

GGCUAGAACUAGUGGAUCCCCCGGCGCCCGGCGGCUCGAGCCCGGGUAAGUGUAAAUUGUCUGCAUGCCGCCGGGCGCCAUGCCUGCAGGUCGACUCUAGAAAACAUG
binding signal [6]: 2.07 log2 enrichment (interaction score)
binding signal [7]: 2.22 log2 enrichment (interaction score)

GGCUAGAACUAGUGGAUCCCCCGGCGCCCGGCGGCUCGAGCCCGGGUAAGUUUAAAUAGUCUGCAUGCCGCCGGGCGCCAUGCCUGCAGGUCGACUCUAGAAAACAUG
binding signal [9]: 2.38 log2 enrichment (interaction score)

GGCUAGAACUAGUGGAUCCCCCGGCGCCCGGCGGCUCGAGCCCGGGUAAGUGAAAAUAGUCUGCAUGCCGCCGGGCGCCAUGCCUGCAGGUCGACUCUAGAAAACAUG
binding signal [10]: 4.06 log2 enrichment (interaction score)

GGCUAGAACUAGUGGAUCCCCCGGCGCCCGGCGGCUCGAGCCCGGGUAAGUCUAAAUAGUCUGCAUGCCGCCGGGCGCCAUGCCUGCAGGUCGACUCUAGAAAACAUG
binding signal [9]: 4.15 log2 enrichment (interaction score)

Reference: paper PMC8384837, “Expanding the binding specificity for RNA recognition by a PUF domain”
